This is an account of results in PubChem BioAssay.

The nature of test [1]: glutamate transport activators, MN-1 cells, MN-1 cell line (AID 1612).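 Further: tested at 1 µM final; 0% = mean of DMSO vehicle wells on each plate; positive means more glutamate uptake than control and negative means less.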 As to conditions: MN-1 motor neuron cells, stronger effect = higher value.
Test [2] can be described thus: GFP-Q80 aggregate reduction, neuronal-like cells, cell-based, NGF-treated PC12, GFPQ80 (AID 1614).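 Further: lower means fewer inclusions and 0 means no inclusions at all.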 As to conditions: PC12 NGF-treated GFP-polyQ80 inclusion reduction.
A short description of test [3]: 75Q-TubH aggregate inhibition, S. cerevisiae, yeast (AID 1616). As to conditions: S. cerevisiae 75Q-TubH polyglutamine aggregation suppression; stronger effect = higher value.
Test [4] is described as follows: compounds altering circadian rhythm period length – cell-based, LOPAC library, luminescence reporter (AID 2774).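 Further: values are relative to mean of DMSO wells on each plate.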 As to conditions: circadian reporter cells, at 7 µM, actives lie on both sides.
The nature of test [5]: compounds altering viability of human ES cells (AID 493140).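 Further: cells exposed to compounds for four days before counting.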 The note with it: human embryonic stem cell survival screen; stronger effect = higher value.
Test [6] can be described thus: P. berghei load reduction in hepatocytes – cell-based, HepG2, luciferase luminescence, HepG2 viability, primary screen (AID 624349; in the data active means parasite load remaining mostly below about 12%, no sharp cut-off; inactive means mostly above about 10%;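 further: 100% = mean of DMSO negative control wells on the same plate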). As to conditions: P. berghei liver stage in HepG2, luciferase luminescence, concentration not given here; parasite load remaining: stronger effect = lower value; viability: measured here: HepG2 viability without parasites.
For test [7], the system named is Hepatitis C virus NS3 helicase. Put plainly: blockers of NS3h binding to ssDNA – biochemical, fluorescence polarization, LOPAC1280 library, primary screen (AID 687035; in the data active means inhibition above about 37%). As to conditions: Purified HCV NS3 helicase, Cy5-dT15 ssDNA binding fluorescence polarization; stronger effect = higher value; concentration not given here. (In fluorescence polarisation assays a small probe gives low polarisation when free and higher when bound to something large.)

Test [8] is described as follows: compounds altering Cy5-DNA-NS3h complex signal – biochemical, LOPAC1280, artefact control for HCV NS3 helicase inhibitor project (AID 687037). The note with it: Cy5-DNA-NS3h complex fluorescence interference counterscreen. In general terms: The purpose of a counterscreen is to sort out artefacts and off-target activity.
Test [9] is described as follows: Wnt pathway potentiators raising nuclear beta-catenin – imaging, WNT3A-conditioned medium, mouse C2C12, NPC library, primary screen (AID 1117326; in the data active means nuclear beta-catenin stimulation mostly above about 4.2%, no sharp cut-off; inactive means mostly below about 10%). As to conditions: stronger effect = higher value.
Test [10] is described as follows: rescue of PC12 cells from polyQ htt toxicity – LDH release (AID 1610). The note with it: PC12 mutant huntingtin toxicity, final LDH at 4 uM, stronger effect = lower value. In general terms: Release of lactate dehydrogenase indicates damage to the cell membrane.
A short description of test [11]: signal quenchers or enhancers, Cy5 substrate/SSB – biochemical, NIH Clinical Collection, E. coli SSB, artefact control for HCV NS3 helicase inhibitor project (AID 743268). As to conditions: Cy5-oligo bound E. coli SSB, fluorescence interference.
The test system of test [12] is Hepatitis C virus NS3 helicase. The test can be described thus: blockers of NS3h binding to DNA – biochemical, fluorescence polarization, NIH Clinical Collection, primary screen (AID 743270). As to conditions: NS3 helicase binding to Cy5-dT15 DNA, stronger effect = higher value, concentration not given here.
Test [13] has as its target Single-stranded DNA-binding protein (Escherichia coli (strain K12)) (UniProt P0AGE0). Put plainly: SSB-ssDNA binding inhibitors – biochemical, fluorescence polarization, NIH Clinical Collection, counter-screen for HCV NS3 helicase inhibitor project (AID 743271; in the data active means inhibition above about 28%). The note with it: E. coli SSB-DNA binding, stronger effect = higher value, concentration not given here.
Test [14] can be described thus: compounds distorting NS3 helicase fluorescence signal – biochemical, NIH Clinical Collection, artefact control for HCV NS3 helicase inhibitor project (AID 743272).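 Further: HCV NS3 helicase with a Cy5 labelled single stranded DNA probe.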 As to conditions: fluorescence interference counterscreen, HCV NS3 helicase assay; stronger effect = lower value.

Structures are written as SMILES. “And” between values parts separate entries of the source, which are not always exact repeats. Equal values may be shown once. Records with an inconclusive call do not appear. The source made the active and inactive calls. Unless noted, how the calls were made is not given here.

Take `O=c1c(O)c(-c2ccc(O)c(O)c2)oc2cc(O)cc(O)c12`: the glutamate uptake change in [1] stood at 12.9%. In addition, the inclusion score in [2] was determined as 1. The aggregation suppression score in test [3] worked out at 1.03. For the same compound, the period change in [4] is -0.025 h (inactive). Also, the survival in [5] was 4.17 (inactive) and 87 (inactive). Besides, in [6], the parasite load remaining is 49.9% (inactive) and 67.9% (inactive); the viability was 108% and 73.7%. In test [7], the inhibition was 2% (inactive). Moreover, in test [8], the fluorescence ratio (interference) is 0.9 (inactive). In [9] (at 10 µM), the nuclear beta-catenin stimulation was 2.6% (inactive). In addition, the nuclear beta-catenin stimulation in test [9] (stimulation, at 2 µM) is 1.7%.
With `N=C(N)N`, the glutamate uptake change in [1] worked out at 5.8%. The compound further showed an inclusion score in [2] of 2. The compound further displayed an aggregation suppression score in test [3] of 0.901. Further, the nuclear beta-catenin stimulation in test [9] (at 10 µM) was -1.9% (inactive); in test [9] (stimulation, at 2 µM), 0.6%.
Consider `CC1=C(C(=O)O)N2C(=O)[C@@H](NC(=O)[C@H](N)C3=CCC=CC3)[C@H]2SC1`, for which the glutamate uptake change in [1] was -0.28%. The compound also came in with an inclusion score in [2] of 2. Besides, in [3], the aggregation suppression score worked out at 1.56. Moreover, the nuclear beta-catenin stimulation in test [9] (at 10 µM) is -1.1% (inactive); in [9] (stimulation, at 2 µM) it was -2.4%.
In the case of `Nc1c(Br)cc(Br)cc1CNC1CCC(O)CC1` (centres undefined), in [10], the normalised LDH release is 0.856. In test [1], the glutamate uptake change was found to be 5.04%. This compound yielded an inclusion score in [2] of 2. Also, the aggregation suppression score in test [3] is 1.15. Besides, in test [5], the survival is 4.58 (inactive). For the same compound, the nuclear beta-catenin stimulation in test [9] (at 10 µM) is 1.6% (inactive); in test [9] (stimulation, at 2 µM), 0.3%.
With `Cc1nc(-c2ccc(OCC(C)C)c(C#N)c2)sc1C(=O)O`, the nuclear beta-catenin stimulation in test [9] (at 10 µM) was 1.3% (inactive); in test [9] (stimulation, at 2 µM) it was 0.4%.
Turning to `Cc1cc(C2CCCCC2)n(O)c(=O)c1`, the normalised LDH release in test [10] came to 0.668. Moreover, in [1], the glutamate uptake change is -12%. Besides, the aggregation suppression score in [3] is 0.0349. Further, the survival in [5] is 0.667 (inactive). Moreover, the nuclear beta-catenin stimulation is 64.4% (active) in [9] (at 10 µM) and 14.3% in test [9] (stimulation, at 2 µM).
Turning to `CC1=NN(c2ccccc2)C(=O)C1`, in [1], the glutamate uptake change is -0.14%. Also, in [2], the inclusion score was found to be 2. The aggregation suppression score in test [3] worked out at 0.985. Also, the nuclear beta-catenin stimulation was 0.5% (inactive) in [9] (at 10 µM) and 0.8% in test [9] (stimulation, at 2 µM).
In test [10], `C[N+](C)(C)CCOC(N)=O` returned a normalised LDH release of 0.399. In [1], the glutamate uptake change was -6.66%. The compound further gave an inclusion score in test [2] of 2. The aggregation suppression score in test [3] turned out to be 1.67. For the same compound, the period change in test [4] is 0.05 h (inactive). In addition, in test [5], the survival was 4.67 (inactive). Further, in [7], the inhibition is -1% (inactive). For the same compound, the fluorescence ratio (interference) in [8] is 0.9 (inactive). Further, the nuclear beta-catenin stimulation is -0.5% (inactive) in test [9] (at 10 µM) and 2.3% in test [9] (stimulation, at 2 µM).
Regarding `NNc1nncc2ccccc12`, in test [1], the glutamate uptake change turned out to be 4.84%. Also, the inclusion score in [2] is 2. In test [3], this compound had an aggregation suppression score of 1.4. Moreover, in [4], the period change was 0.12 h (inactive). Besides, in test [5], the survival was 18.2 (inactive). Besides, in test [6], the parasite load remaining was 83.7% (inactive) and 102% (inactive) and 72.4% (inactive); the viability is 72.8% and 96.1% and 95%. Besides, the inhibition in test [7] is -3% (inactive). Moreover, the fluorescence ratio (interference) in [8] is 1 (inactive). Further, the nuclear beta-catenin stimulation in test [9] (at 10 µM) is -0.9% (inactive). Besides, the nuclear beta-catenin stimulation in test [9] (stimulation, at 2 µM) is -1.5%.
`CCCCCCCCCCCCCCCCCCOCC(O)CO` (centres undefined): the glutamate uptake change in test [1] came to 11.1%. This compound came in with an inclusion score in test [2] of 2. Further, in test [3], the aggregation suppression score came out at 0.825. Also, the nuclear beta-catenin stimulation in [9] (at 10 µM) is 3.8% (inactive); in test [9] (stimulation, at 2 µM), 2.8%.
Consider `Oc1c(Cl)cc(Cl)c(Cl)c1Cc1c(O)c(Cl)cc(Cl)c1Cl`, for which the normalised LDH release in [10] came to 0.936. In addition, in test [1], the glutamate uptake change is -31.4%. Besides, the aggregation suppression score in test [3] is -0.244. Further, the parasite load remaining in test [6] is -3.37% (inactive) and -0.17% (inactive) and -0.05% (inactive). Further, the viability in test [6] is 54.9% and 42.6% and 53.4%. In addition, the fluorescence ratio is 1.01 (inactive) in test [11] and 0.92 (inactive) in [14]. The inhibition was 15.9% (inactive) in test [12] and 20.1% (inactive) in test [13]. In addition, the nuclear beta-catenin stimulation was 15% (inactive) in test [9] (at 10 µM) and 8.3% in [9] (stimulation, at 2 µM).
Consider `CN(C)[C@@H]1C(=O)C(C(N)=O)=C(O)[C@@]2(O)C(=O)C3=C(O)c4c(O)ccc(Cl)c4[C@@H](O)[C@H]3C[C@@H]12`, for which, in test [1], the glutamate uptake change worked out at 0.55%. In addition, the inclusion score in test [2] stood at 0. The compound further came in with an aggregation suppression score in test [3] of 0.533. In [4], the period change is 0.065 h (inactive). The survival in [5] was 2.92 (inactive). In addition, in test [6], the parasite load remaining was 68.4% (inactive) and 96.7% (inactive) and 81.2% (inactive); the viability is 95.5% and 71.1% and 88.6%. For the same compound, the inhibition in test [7] was -3% (inactive). For the same compound, the fluorescence ratio (interference) in test [8] was 1 (inactive). Besides, the nuclear beta-catenin stimulation in test [9] (at 10 µM) is 6.3% (inactive). In [9] (stimulation, at 2 µM), the nuclear beta-catenin stimulation worked out at 4.3%.
Consider `CCN(CC)CCOCCOC(=O)C1(c2ccccc2)CCCC1`, for which, in test [1], the glutamate uptake change is 7.48%. This compound displayed an inclusion score in test [2] of 1.5. The aggregation suppression score in [3] turned out to be 1.37. Moreover, the period change in [4] is 0.125 h (inactive). Further, the survival in [5] was 5.08 (inactive). In addition, in [7], the inhibition is 0% (inactive). Further, the fluorescence ratio (interference) in test [8] is 1 (inactive). Also, the nuclear beta-catenin stimulation is -0.6% (inactive) in test [9] (at 10 µM) and -0.4% in [9] (stimulation, at 2 µM).
On to `CCN(CC)CCNC(=O)c1cc(S(C)(=O)=O)ccc1OC`, for which the glutamate uptake change in test [1] was -0.98%. In [2], the inclusion score was 2. The compound also showed an aggregation suppression score in test [3] of 1.49. Further, the period change in [4] was 0.15 h (inactive). Also, in test [5], the survival is 16.2 (inactive). For the same compound, the inhibition in [7] was -3% (inactive). Also, the fluorescence ratio (interference) in test [8] is 0.9 (inactive). Besides, the nuclear beta-catenin stimulation was 1.9% (inactive) in test [9] (at 10 µM) and 0.2% in [9] (stimulation, at 2 µM).
On to `CCCOc1ccccc1-c1nc2n[nH]nc2c(=O)[nH]1`, for which the glutamate uptake change in test [1] was -4.8%. Moreover, the inclusion score in test [2] amounted to 2. Further, the aggregation suppression score in test [3] is 1.1. For the same compound, the period change in test [4] was -0.2 h (inactive). Besides, in [5], the survival is 9.92 (inactive). Moreover, the inhibition in [7] was -1% (inactive). In addition, the fluorescence ratio (interference) in test [8] was 1 (inactive). Also, the nuclear beta-catenin stimulation in test [9] (at 10 µM) is -0.2% (inactive); in test [9] (stimulation, at 2 µM) it was 0.5%.
Regarding `Cc1cc(C(C)(C)C)cc(C)c1CC1=NCCN1`, the glutamate uptake change in [1] turned out to be 16.9%. Moreover, the inclusion score in test [2] amounted to 2. The compound also came in with an aggregation suppression score in test [3] of 1.86. The period change in test [4] was 0.03 h (inactive). Also, the survival in test [5] was 6.75 (inactive). For the same compound, in test [7], the inhibition was 1% (inactive). Further, the fluorescence ratio (interference) in test [8] was 1 (inactive). For the same compound, the nuclear beta-catenin stimulation in test [9] (at 10 µM) was 0.1% (inactive); in test [9] (stimulation, at 2 µM), 1%.
As for `CS(=O)(=O)Nc1ccc([N+](=O)[O-])cc1Oc1ccccc1`, the glutamate uptake change in [1] was -10.7%. Besides, in test [2], the inclusion score was found to be 2. The compound also showed an aggregation suppression score in test [3] of 0.728. For the same compound, in [4], the period change is 0.17 h (inactive). Moreover, the survival in [5] was 16.8 (inactive). Moreover, the inhibition in [7] is -3% (inactive). Further, the fluorescence ratio (interference) in test [8] was 1 (inactive). Moreover, the nuclear beta-catenin stimulation is 0.4% (inactive) in test [9] (at 10 µM) and -0.6% in test [9] (stimulation, at 2 µM).

The term viability denotes a read-out of living cells in per cent, often relative to untreated cells. Usually inhibition stands for the change of the read-out against control, counted positive when it falls.
